{
  "source": "PubChem BioAssay AID651660",
  "about": "(Broad Institute, 2012)",
  "note": "Among all 1,900 compounds or so, about 15 (0.8%) were called active. This excerpt belongs to a sample that is enriched for actives. Values without a mark were called inactive.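 The calls were made as follows: active = every replicate shows at least 50% inhibition; inconclusive = mean inhibition at least 50% but some replicate below; inactive = the rest.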",
  "data": [
    {"target": "DNA repair protein RAD52 homolog (Homo sapiens) (UniProt P43351)", "sequence (P43351 whole entry, looked up)": "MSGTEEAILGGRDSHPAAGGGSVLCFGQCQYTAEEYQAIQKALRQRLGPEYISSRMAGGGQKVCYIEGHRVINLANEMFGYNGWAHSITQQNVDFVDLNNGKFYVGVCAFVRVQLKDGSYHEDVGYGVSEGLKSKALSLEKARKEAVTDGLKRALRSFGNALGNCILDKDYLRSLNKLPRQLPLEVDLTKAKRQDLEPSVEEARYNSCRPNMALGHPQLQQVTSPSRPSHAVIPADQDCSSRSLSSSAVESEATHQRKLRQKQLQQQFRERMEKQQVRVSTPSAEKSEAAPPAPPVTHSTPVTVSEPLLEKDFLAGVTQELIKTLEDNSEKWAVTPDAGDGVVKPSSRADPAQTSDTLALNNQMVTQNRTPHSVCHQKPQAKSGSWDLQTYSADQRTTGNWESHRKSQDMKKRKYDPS", "assay": "RAD52 ssDNA annealing inhibitors, primary screen, biochemical, FRET, single point (AID 651660);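 also: 0% = median of neutral control wells and 100% = median of positive control wells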", "conditions": "Recombinant RAD52 ssDNA annealing, FRET fluorescence, 30 min; at 18.7 µM; stronger effect = higher value", "values": [
      {"compound": "C[N+]1(C)CCOC(O)(c2ccc(-c3ccc(C4(O)C[N+](C)(C)CCO4)cc3)cc2)C1", "note": "(stereo not given)", "inhibition": "61.8% (active)"},
      {"compound": "O=C1NCCN2CCCC12", "note": "(stereo not given)", "inhibition": "-1.15%"},
      {"compound": "COc1cc2c3cc1Oc1cc(ccc1O)C[C@@H]1c4c(cc(OC)c(O)c4Oc4ccc(cc4)C[C@H]3N(C)CC2)CCN1C", "inhibition": "77.6% (active)"},
      {"compound": "CC(C)(C)C(O)C(Oc1ccc(Cl)cc1)n1cncn1", "note": "(stereo not given)", "inhibition": "-119%"},
      {"compound": "CCC1(c2ccccc2)C(=O)N(COC)C(=O)N(COC)C1=O", "inhibition": "-5.47%"},
      {"compound": "c1cnc2c(c1)ccc1ncccc12", "inhibition": "-3.46%"},
      {"compound": "CCNC(=S)N(C)CCc1cc2c(c(OC)c1C=C1C(=O)N(C)C(=O)N(C)C1=O)OCO2", "inhibition": "-15%"},
      {"compound": "CN1C(=O)N(C)C(=O)C2(Cc3ccccc3N3CCOCC32)C1=O", "note": "(stereo not given)", "inhibition": "-0.534%"},
      {"compound": "NCCc1c[nH]c2ccc(F)cc12", "inhibition": "0.119%"},
      {"compound": "C=C1[C@@H](C)[C@H]2[C@H](Cc3ccccc3)NC(=O)[C@]23OC(=O)/C=C/[C@H](O)CCC[C@@H](C)C/C=C/[C@H]3[C@@H]1O", "inhibition": "-0.777%"}
    ]}
  ]
}
